Screening results as filed in PubChem.
RAD52 anneal inh – blocks human RAD52 DNA annealing | AID 651710 | actives 0.46% (n = 360,000) | recombinant RAD52 DNA annealing, FRET fluorescence | P43351 | inhibition, % at 18.7 µM;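 active = every replicate showing at least 50% inhibition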
AF4-AF9 inh – inhibitors of human MLL-AF4/AF9 interaction | P42568 | AlphaScreen, biotin-AF4 peptide binding to FLAG-AF9 | inhibition, % at 10 µM | actives 0.47% (n = 350,000) | AID 651704;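 active = every replicate reaching a set inhibition limit, whatever the replicate mean, cut at about 25% in these data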
Ecoli rRNA inh – inhibitors of bacterial rRNA selective over humanized ribosomes | E. coli WT GFP vs humanized-ribosome RFP mutants, fluorescence, 24 h; active compounds read low; DMSO median 0, no signal -100 | GFP signal change (wild-type ribosome), % (concentration not given with the values) | actives 1.6% (n = 350,000);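 active = significant combined selectivity score with lowered wild-type GFP, culture density cut under 30%, mutant RFP and density less affected; inactive = any of these conditions unmet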
NSD2 inh – NSD2 (human) methyltransferase inhibition; NSD2 peptide methylation, AlphaScreen, 120 min; actives 0.54% (n = 310,000); inhibition, % at 12.5 µM; O96028; in the data active = inhibition above about 50%
CASP6 VEID inh – inhibitors of human caspase-6; P55212; purified caspase-6, Z-VEID-R110 cleavage fluorescence; inhibition, % at 12.5 µM; actives 0.53% (n = 350,000); AID 686996;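 active = mean inhibition across replicates at least about 35%, with every replicate also reaching that limit, limit read from the data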
Hits are given with their value; – = inactive; · = no result shown. An excerpt weighted towards active compounds, which were near 2.5% of everything screened.

SMILES	RAD52 anneal inh	AF4-AF9 inh	Ecoli rRNA inh	NSD2 inh	CASP6 VEID inh
COC(=O)CC1=C(c2ccc([N+](=O)[O-])cc2)CCC1=O	–	–	-19	–	–
CC(=O)c1ccc2noc(-c3ccc(Cl)cc3)c2c1	–	–	–	–	–
C[C@@H]1CCCCO[C@@H](CN(C)Cc2ccc3c(c2)OCO3)[C@H](C)CN([C@H](C)CO)C(=O)c2cc(NC(=O)Nc3ccc4c(c3)OCO4)ccc2O1	–	32	–	·	–
N=C1S/C(=C\c2ccco2)C(=O)N1c1nccs1	–	–	–	–	37
CC(C)NC(=O)N(C)C[C@H]1Oc2ccc(NS(C)(=O)=O)cc2C(=O)N(C)C[C@H]1C	·	·	–	·	·
CN1C(=O)c2cc(NC(=O)NC3CCCC3)ccc2OC[C@H]2O[C@@H](CC(=O)NCC3CC3)CC[C@@H]21	–	–	–	·	–
Cc1cccc(-c2n[nH]c(=S)n2/N=C/c2cccs2)c1	–	–	-21.6	–	–
COc1ccc(-c2c[n+](CC(=O)N3c4ccccc4Sc4ccccc43)c3n2CCC3)cc1	–	–	-45.1	–	–
CC(C)NC(=O)N(C)C[C@H]1Oc2ncc(-c3cccc(C#N)c3)cc2C(=O)N([C@@H](C)CO)C[C@@H]1C	–	–	–	·	–
O=C(CSc1ccsc1[N+](=O)[O-])Nc1cc(F)ccc1F	–	–	–	–	36
O=C(Nc1ccc(Oc2cccc(C(F)(F)F)c2)nc1)c1ccccc1	–	–	–	–	–
NNC(=O)CSCc1nc(-c2ccc(Cl)cc2)cs1	–	–	-27	–	–
O=S(=O)(c1ccccc1F)N1CCCCN2[C@H](CO)[C@H](c3ccc(-c4cccnc4)cc3)[C@H]2C1	–	–	–	·	–
O=C(NCC[C@@H]1CC[C@@H](NC(=O)Nc2cc(F)ccc2F)[C@H](CO)O1)Nc1ccc(F)cc1	56	–	–	·	–
CNC(=O)COC(=O)c1cc(-c2ccccc2)nn1-c1ccccc1	–	–	-27	–	·
CCN(CC)S(=O)(=O)c1ccc(/C=C/C(=O)Nc2cccc(F)c2)cc1	–	–	-17.1	–	–
COCCN(C(=O)COC(=O)Cc1coc2cc(C)ccc12)c1c(N)n(Cc2ccccc2)c(=O)[nH]c1=O	–	–	–	–	52
CN1C(=O)c2cc(NC(=O)C3CCCC3)ccc2OC[C@H]2O[C@H](CC(=O)NCC3CC3)CC[C@@H]21	–	–	–	·	–
Cc1ccc(N2C(=O)/C(=C/c3ccco3)SC2=S)cc1	–	–	–	–	–
COC(=O)c1ccc(COc2ccc(/C=N/NC(N)=S)cc2)o1	–	–	-29	–	–
Cc1cc(C(=O)CSc2nnnn2-c2ccccc2)c(C)n1CCc1ccccc1	·	·	·	–	·
CCCS(=O)(=O)c1c(S(=O)(=O)CCC)c2c(C)cccn2c1C(=O)N/N=C/c1cc(O)cc(O)c1	–	–	-21	·	–
CC1=NN(c2ccc(C(=O)O)cc2)C(=O)/C1=C\c1ccc(OC(=O)c2cccs2)cc1	–	–	–	–	52.2
CC(=O)N1C[C@@H]2[C@H](c3ccccc31)[C@H](CO)N2C(=O)CC1CC1	–	–	–	·	–
COC(=O)C[C@H]1C[C@H]2c3cc(NC(=O)c4cccnc4)ccc3O[C@H]2[C@@H](CO)O1	–	–	–	·	–
SMILES	RAD52 anneal inh	AF4-AF9 inh	Ecoli rRNA inh	NSD2 inh	CASP6 VEID inh
COc1ccc2c3c([nH]c2c1)[C@H](CO)N(C(=O)C1CCCC1)CC31CCN(C)CC1	–	–	–	·	–
C=C(C)C(=O)Nc1cccc(C2=NOC3(C2)C[C@H](C(N)=O)N(C(=O)COc2ccc(Cl)cc2)C3)c1 (some centres undefined)	–	–	·	·	51
Cc1nn(-c2ccccc2)nc1C(N)=O	–	·	–	–	–
Cc1nc(-c2cccc(NC(=O)c3ccc(Cl)c(S(=O)(=O)N4CCCC4)c3)c2)cs1	–	–	–	–	–
CN(C)c1ccc(C2C3CCCc4ccccc4C3=NN2C)cc1 (centres undefined)	–	30	-27	–	–
O=C1NC(Cc2ccc(O)cc2)c2nc3ccc(Br)cc3c(=O)n2-c2ncccc21 (centres undefined)	–	–	-21	·	40
CCOc1ccc(/C=N/NC(=S)NC2CC3CCC2C3)cc1 (centres undefined)	–	–	-17	–	–
C[C@H]1CCCCO[C@@H](CN(C)C(=O)c2ccncc2)[C@@H](C)CN([C@@H](C)CO)C(=O)c2cc(NS(C)(=O)=O)ccc2O1	–	–	–	·	–
COc1ccc(-c2cn3cc(C)ccc3n2)cc1F	–	–	-31	–	–
c1ccc2[nH]c(CCCCc3nc4ccccc4[nH]3)nc2c1	–	–	–	–	–
N#C/C(=C/c1ccc(O)c(O)c1)C(=O)NCc1ccc(Cl)cc1	–	–	–	78	35
COc1ccc(CCN2C(=O)CC(Cc3cccc(C)c3)C2=O)cc1OC (centres undefined)	–	–	–	–	–
CCOC(=O)c1cc2c(=Cc3ccc(N(C)C)cc3)c3ccccc3n2[n+]1C	56	52	–	–	97
C[C@H]1CN(C)C(=O)c2ccccc2O[C@@H]1CN(C)S(C)(=O)=O	·	·	–	·	·
N#Cc1cccc(-c2ccc3c(c2)[C@H]2[C@H](CCN2C(=O)c2ccccc2F)[C@H](CO)N3)c1	·	·	-26	·	·
O=c1[nH][nH]c2c(N=Cc3ccccc3O)ccc(F)c12	–	·	–	·	97
COc1ccc(N=Nc2ccc(N)nc2N)cc1	–	–	–	–	–
CCc1cccc(NC(=O)Cn2cc3c(n2)CCCC3)c1	–	–	–	·	–
C[C@H]1CN([C@@H](C)CO)C(=O)Cc2cc(NS(=O)(=O)c3cn(C)cn3)ccc2O[C@H]1CN(C)C(=O)Nc1ccc2c(c1)OCO2	–	–	–	·	–
CCCNC(=O)N1CC2(CCN(Cc3ccccn3)CC2)c2c(n(C)c3cc(OC)ccc23)[C@H]1CO	–	–	–	·	–
COc1ccc2c3c(n(C)c2c1)[C@@H](CO)N(C(C)=O)CC31CN(Cc2ccccc2OC)C1	–	–	–	·	·
COc1ccc2c3c([nH]c2c1)[C@@H](CO)N(Cc1ccncc1)CC31CN(CC2CCOCC2)C1	–	–	–	·	–
Cc1ccc(C)c(OCc2nc3ccccc3[nH]2)c1	–	–	–	–	–
CC(OC(=O)c1ccc(Br)o1)C(=O)NCC1CCCCC1 (centres undefined)	–	–	–	–	–
CN1C(=O)N(C)N(Cc2ccccc2)C(=O)N1Cc1ccccc1	–	–	–	–	–
C[C@H](CO)N1C[C@H](C)[C@@H](CN(C)S(=O)(=O)c2cn(C)cn2)Oc2ncc(C3=CCCC3)cc2C1=O	–	–	–	·	–
NS(=O)(=O)c1cccc(NC(=O)COC(=O)c2ccccc2C(=O)c2ccccc2)c1	–	–	-32.5	–	–
O=S(=O)(c1cccs1)N1CN(Cc2ccccc2)c2nc3ccccc3nc21	·	·	·	–	·
